# According to PubChem BioAssay AID926 (National Center for Advancing Translational Sciences (NCATS), 2007):
# Several values for one entry are separate records, joined by “and”; a condition that tells them apart may be missing. Equal entries are not always repeated. The whole screen tested about 73,000 compounds, of which about 350 (0.48%) were called active. Another 17% or so got no clear call; they are omitted. This is one part of a sample in which actives are shown more often than they occur. Calls follow the shape of the dose curve; as a rule, active = well fitted activation curve with a large enough effect in the main read-out, with a control signal flat (not every such curve was filed as active); inconclusive = small, poorly fitted or top-dose-only effect, or a change in a side signal; inactive = no such curve, though single readings can be large or run the other way; reference of the percent scale not stated here.
# Legend:
# [1] = qHTS Assay for Agonists of the Thyroid Stimulating Hormone Receptor; conditions: HEK293-CNG-TSHR cells, membrane potential dye, cAMP; measured here: parental cells max response
# Description: (§1) NIH Chemical Genomics Center [NCGC]
# (§2) NIH Molecular Libraries Screening Centers Network [MLSCN]
# (§3) PI Name: Dr. Marvin Gershengorn, NIH
# (§4) Thyroid Stimulating Hormone Receptor
# (§5) TSH is an alpha/beta heterodimeric glycoprotein hormone secreted from the anterior pituitary gland which belongs to the glycoprotein hormone family. The actions of TSH are mediated by a seven-transmembrane receptor, which upon TSH binding couples preferentially to the G-alpha (s) protein (Gs), resulting in activation of adenylate cyclase and increase in cyclic adenosine 3', 5' monophosphate (cAMP). The TSH receptor (THSR) is mainly expressed in thyroid follicular cells and regulates their growth and function. Recombinant TSH is used to activate TSHR in patients with thyroid cancer receiving thyroid hormone suppression therapy and to screen for residual tumor after surgery, but it is expensive and must be administered intramuscularly. An orally active small molecule TSHR agonist would serve as an invaluable research tool for studying TSHR pharmacology and physiology, and would have multiple advantages in therapeutic settings. However, no selective small molecule agonist of the TSH receptor exists, and no small molecule screen for TSHR agonists has ever been reported.
# (§6) This cell based assay utilized a cyclic nucleotide gated ion channel (CNG) as a biosensor for cAMP induction by potential TSHR agonists.
# (§7) HEK 293 cells stably expressing the TSHR as well as a modified CNG were purchased from BD biosciences. Stimulation of cAMP production causes the CNG to open and subsequent membrane depolarization to occur. A fluorescent membrane potential dye (BD biosciences) was utilized to detect cAMP stimulation in TSHR cells.
# (§8) The cells were maintained in DMEM medium (Invitrogen) containing 10 % FBS (Hyclone), 100 units/ml Penicillin, 100 ug/ml Streptomycin (Invitrogen), and 250 ug/ml Geneticin (Invitrogen) and 1 ug/ml Puromycin (Invitrogen) at 37C in 5% CO2. HEK 293 cells expressing CNG but without TSHR (parental cells) were used in concert to control for compounds signaling through endogenous receptors and targets of HEK 293 cells.
# (§9) NCGC Assay Protocol Summary:
# (§10) High Throughput Screening. Freshly passaged cells (TSHR or parental) were dispensed into 1536-well assay plates at 4 ul/well in DMEM containing phenol red (Invitrogen), 10% FCS (Hyclone), and 100 units/ml Penicillin, 100 ug/ml Streptomycin (Invitrogen) and incubated at 37 C with 5% CO2 for 20 to 36 hrs before the robotic screening. The screen was initiated by addition of 4 ul/well membrane potential dye containing 100 uM RO 20-1724 (Sigma Aldrich), followed by 60 min incubation at room temperature to allow for dye equilibration across the cell membrane. 23 nl/well compound or control was then added to the assay plates, which were incubated for additional 30 min before reading a Envision fluorescence plate reader (Perkin Elmer) in bottom-read mode for fluorescence intensity (emission at 590 nm).
# (§11) Keywords: Thyroid-stimulating hormone TSH, TSHR, TSHR agonist, quantitative high throughput screening, qHTS, HTS, probe identification, CNG, cAMP, cyclic nucleotide gated ion channel PubChem
# [2] = target: Thyrotropin receptor (Homo sapiens) (UniProt P16473); assay: as above; conditions: HEK293-CNG-TSHR cells (CNG channel as cAMP sensor), membrane potential dye, cAMP; series mostly up to 57.1 µM
# Description: as §1, §2, §3, §4, §5, §6, §7, §8, §9, §10, §11
# Potency is read from the fitted curve at half-maximal effect.
# Chain of Thyrotropin receptor (Homo sapiens) (P16473 whole entry, looked up): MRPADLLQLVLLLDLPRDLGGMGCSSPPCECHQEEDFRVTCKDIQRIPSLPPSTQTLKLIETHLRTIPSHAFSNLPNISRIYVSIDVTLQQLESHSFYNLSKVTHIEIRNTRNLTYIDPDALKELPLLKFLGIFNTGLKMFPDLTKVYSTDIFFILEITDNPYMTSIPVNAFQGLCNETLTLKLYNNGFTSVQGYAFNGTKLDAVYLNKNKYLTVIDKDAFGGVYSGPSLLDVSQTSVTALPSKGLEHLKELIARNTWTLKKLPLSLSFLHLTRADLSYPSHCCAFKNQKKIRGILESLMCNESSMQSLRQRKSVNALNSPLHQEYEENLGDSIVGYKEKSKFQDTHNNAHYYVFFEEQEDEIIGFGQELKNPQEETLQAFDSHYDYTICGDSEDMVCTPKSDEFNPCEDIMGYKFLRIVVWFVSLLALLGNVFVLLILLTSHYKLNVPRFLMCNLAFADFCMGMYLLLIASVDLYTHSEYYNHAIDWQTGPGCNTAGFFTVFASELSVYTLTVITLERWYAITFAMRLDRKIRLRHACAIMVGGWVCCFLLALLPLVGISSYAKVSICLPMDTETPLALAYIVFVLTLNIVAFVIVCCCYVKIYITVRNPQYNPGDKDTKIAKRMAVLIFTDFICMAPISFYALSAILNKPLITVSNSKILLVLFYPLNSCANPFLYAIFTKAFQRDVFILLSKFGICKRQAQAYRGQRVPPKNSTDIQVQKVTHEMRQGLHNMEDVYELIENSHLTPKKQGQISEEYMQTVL
SMILES,activation [1],Potency [2],activation [2]
OC(CCl)CCl,12.9%,inactive,
O=C(Cn1nnc2ccccc2c1=O)Nc1cc(C(F)(F)F)ccc1N1CCOCC1,17.2%,inactive,
CCc1ccc(-c2nnn(Cc3nn[nH]n3)n2)cc1,16%,inactive,
C=C(C)COc1ccc(-c2n[nH]c(C)c2-c2ccccc2OC)c(O)c1,8.35%,31.6 µM (active),
CO[C@H]1COC(=O)[C@@H](C)NC(=O)C/C=C\[C@@H](C)[C@H](OC)COC(=O)C/C=C\[C@@H]1C,2.45%,,-73.4% [at 11.4 µM] (inactive)
O=C(O)COc1nsnc1N1CCOCC1,-10.1%,inactive,
CO[C@H]1COC(=O)CCC[C@@H](C)[C@H](OC)COC(=O)[C@@H](C)NC(=O)C/C=C\[C@@H]1C,4.76%,,0.571% [at 11.4 µM] (inactive)
CCOC(=O)c1c(NC(=O)CCC(=O)NCc2ccco2)sc2c1CCCC2,12.9%,inactive,
c1nc(COc2nsnc2N2CCOCC2)cs1,-7.01%,inactive,
Cc1cc(C)cc(C#CC2C=CC(Oc3ccc(C4CCCC4)cc3)C(CO)O2)c1 (stereo unspecified),16.7%,,5.07% [at 11.4 µM] (inactive)
COc1ccc(OC)c(NC(=O)CC(Cc2ccccc2OC)C(=O)O)c1 (stereo unspecified),9.66%,inactive,
C[C@@H]1O[C@@H](O[C@@H]2[C@@H](O)[C@H](OCCc3ccc(O)c(O)c3)O[C@H](CO[C@@H]3O[C@H](CO)[C@@H](O)[C@H](O)[C@H]3O)[C@H]2OC(=O)/C=C/c2ccc(O)c(O)c2)[C@H](O)[C@H](O)[C@H]1O,23.7%,inactive,
C[C@@H](c1ccccc1)N1C(=O)[C@H]2[C@H]3[C@H](O)[C@H](O)C/C(=N/OC[C@@H](O)COCc4ccco4)[C@@H]3CC[C@@H]2C1=O,5.7%,,-3.6% [at 11.4 µM] (inactive)
CCOC(=O)N/N=C1/C[C@@H](O)[C@@H](O)[C@@H]2[C@@H]3C(=O)N(CC)C(=O)[C@H]3CC[C@H]12,2.56%,,5.56% [at 11.4 µM] (inactive)
Cc1nc2cnc(N3CCNCC3)nc2n(CCc2ccccc2)c1=O,9.57%,inactive,
CC(C)CCn1c(CN(C)Cc2ccccc2)nc2c1c(=O)n(C)c(=O)n2C,3.87%,inactive,
CO/N=C\[C@@H](C)[C@H](OCc1ccccc1)C(C)C,-0.643%,,16.8% [at 11.4 µM] (inactive)
CCc1ccccc1NC(=O)c1cccs1,-1.56%,inactive,
CCCNC(=O)OC[C@@H]1O[C@H](c2ccccc2)C=C[C@@H]1Oc1ccc(OC)cc1,1.38%,,1.94% [at 11.4 µM] (inactive)
COC(=O)C(C)Sc1ccc2nnc(-c3cccc(F)c3)n2n1 (stereo unspecified),2.29%,inactive,
COc1ccc(OC)c(NC(=O)CSc2nc(N)c(-c3ccccc3)c(=O)[nH]2)c1,9.04%,25.1 µM (active),
CC(Cc1ccccc1)C(=O)N(C)Cc1ccccc1 (stereo unspecified),16.5%,inactive,
C#CCCCCCCCCCCCCCCCC(=O)O,7.8%,inactive,
CO[C@H]1COC(=O)[C@@H](OCc2ccccc2)/C=C\[C@H](C)[C@@H](OC)COC(=O)[C@H](OCc2ccccc2)/C=C\[C@@H]1C,-2.98%,,-1.59% [at 11.4 µM] (inactive)

SMILES,activation [1],Potency [2],activation [2]
COCCCNC(=O)COc1cc(C)c(Cl)c(C)c1,3.68%,inactive,
Cc1ccc2oc(=O)ccc2c1,1.36%,inactive,
O=C(COc1ccccc1)NCc1ccc2c(c1)OCO2,27.1%,inactive,
CCOC(=O)CSc1nnc(-c2ccncc2)o1,-3.39%,inactive,
COC(=O)C1(Cc2ccccc2)C=C2C(=C(C)C(=O)C2C)CN1 (stereo unspecified),7.11%,inactive,
CCOc1ccccc1C1NC(=O)NC(C)=C1C(=O)OCc1ccco1 (stereo unspecified),0.325%,inactive,
CCCC[C@@H]1C[C@H]1C(NC(=O)c1ccc(-c2ccccc2)cc1)c1ccc(-c2ccccc2)cc1 (stereo partly specified),1.42%,inactive,
C=CCn1cnc2scc(-c3ccccc3)c2c1=O,-2.42%,inactive,
CCCCCCn1c(SCC(=O)c2ccccc2)nc2c1c(=O)[nH]c(=O)n2C,-2.08%,,3.88% [at 11.4 µM] (inactive)
Cc1cccc(Br)c1,15%,inactive,
C=CCOC(=O)COCCC(C)C,1.07%,inactive,
O=C(Cn1cc2c(n1)CCCCC2)NCCN1CCOCC1,1.85%,inactive,
O=C(CN1C(=O)NC2(CCCCC2)C1=O)NCCC1=CCCCC1,3.28%,12.6 µM (active),
C/C(CCN1CCCCc2nc(C)c(C)cc21)=N\O[C@@H](C)c1cn([C@@H]2COC[C@@H]2O)nn1,6.27%,,4.59% [at 11.4 µM] (inactive)
CC(C)(C)c1ccc(OC2C=CC(C#Cc3ccccc3)OC2CO)cc1 (stereo unspecified),12.6%,,1.96% [at 11.4 µM] (inactive)
C#CCC(C(=O)OC)(C(=O)OC)C(C[N+](=O)[O-])c1ccccc1 (stereo unspecified),-0.955%,,7.7% [at 11.4 µM] (inactive)
O=P(c1cccs1)(c1cccs1)c1cccs1,29%,0.631 µM (active),
CC(=O)Nc1cc2ccc(OC(C)=O)cc2oc1=O,-10.5%,inactive,
Cc1c2c(nc3ccccc13)-c1cccc(=O)n1C2,-3.79%,inactive,
Cc1ccc2oc(=O)c3cnn(CC(=O)N4CCN(c5ccccn5)CC4)c3c2c1,4.94%,inactive,
COc1cccc(-c2nnc(N(C)C(=O)c3ccno3)s2)c1,11%,,-1% [at 11.4 µM] (inactive)
Cc1ccc(S(=O)(=O)N2CCCC2CO)cc1 (stereo unspecified),-3.4%,,-5.75% [at 11.4 µM] (inactive)
COC(=O)C1=C(C)N(Cc2ccccc2)C2=C3C(=O)N(c4ccccc4)C(=O)C3[C@@](O)(C(=O)OC)C(=O)N2C1c1ccccc1 (stereo partly specified),9.18% and 2.67%,,-0.785% [at 11.4 µM] (inactive) and 7.43% [at 11.4 µM] (inactive)
O=C(c1ccccc1)c1ccc2nc(N3CCCCC3)c3nncn3c2c1,3.47%,inactive,
